PglD inh: PglD (C. jejuni) enzyme inhibition; purified PglD enzyme, DTNB colorimetric CoA detection; inhibition, % at 12.5 µM; 360,000 compounds, 0.098% hits; in the data active = inhibition above about 16%, passing the limit was not always enough; inconclusive = no clear call, values can overlap the other calls
FGF22 binding: FGF22 (human) thermal shift binding | activity (Tm shift, normalised), % at 9.99 µM | 340,000 compounds, 1.5% hits | recombinant FGF22 thermal shift, SYPRO orange fluorescence; percent of sucrose octasulfate shift, DMSO zero | Q9HCT0;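 active = mean Tm shift, scaled 0 neutral to 100 positive control, at about 1.3% or above, every replicate too, limit read from the data; inconclusive = no clear call, values can overlap the other calls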
PvdQ inh: blocks Pseudomonas aeruginosa PvdQ acylase activity; purified PvdQ acylase, fluorescence plate reader; inhibition, % at 10 µM; 340,000 compounds, 0.063% hits; in the data active = inhibition above about 30%, passing the limit was not always enough; inconclusive = no clear call, values can overlap the other calls;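 also: 0% = vehicle neutral wells and 100% = reference inhibitor wells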
dFosB act: mouse delta FosB homodimer activation | P13346 | purified delta FosB, TAMRA-CDK5 oligo fluorescence polarization; percent of positive-control signal above neutral wells | activation, % at 25 µM | 340,000 compounds, 0.99% hits | AID 493131;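 active = mean activation above about 17%, with every replicate also reaching it, limit read from the data, passing the limit was not always enough; inconclusive = only one of the two conditions met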
Target sequence (P13346 whole entry, looked up): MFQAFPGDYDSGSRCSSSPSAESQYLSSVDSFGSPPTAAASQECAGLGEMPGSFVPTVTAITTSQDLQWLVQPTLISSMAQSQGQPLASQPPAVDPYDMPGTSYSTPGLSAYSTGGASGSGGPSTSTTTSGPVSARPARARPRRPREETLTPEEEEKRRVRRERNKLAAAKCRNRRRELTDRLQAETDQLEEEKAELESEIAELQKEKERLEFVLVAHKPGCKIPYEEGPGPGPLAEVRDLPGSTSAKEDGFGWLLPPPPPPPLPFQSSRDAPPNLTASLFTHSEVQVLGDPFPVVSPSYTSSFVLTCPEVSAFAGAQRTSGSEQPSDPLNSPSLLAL
SIRT5 inh: blocks human SIRT5 desuccinylation of peptide; 330,000 compounds, 1.1% hits; inhibition, % at 15 µM; Purified SirT5, succinyl-peptide AMC, trypsin-coupled fluorescence; AID 652115; Q9NXA8; in the data active = inhibition above about 15%; inconclusive = no clear call, values can overlap the other calls
Target sequence (Q9NXA8 whole entry, looked up): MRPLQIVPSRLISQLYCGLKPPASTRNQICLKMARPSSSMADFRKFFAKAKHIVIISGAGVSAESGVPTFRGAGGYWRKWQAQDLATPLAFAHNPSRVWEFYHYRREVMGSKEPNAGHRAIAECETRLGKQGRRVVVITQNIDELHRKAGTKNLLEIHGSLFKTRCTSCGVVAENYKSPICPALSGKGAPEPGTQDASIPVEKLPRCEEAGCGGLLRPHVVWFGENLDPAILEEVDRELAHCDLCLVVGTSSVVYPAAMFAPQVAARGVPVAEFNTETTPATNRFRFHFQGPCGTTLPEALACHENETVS
CDK5 inh: inhibitors of human CDK5/p35 kinase; inhibition, % at 10 µM; Recombinant CDK5/p35, ADP-Glo luminescence, 60 min; 330,000 compounds, 0.01% hits; AID 488839; Q00535+Q15078;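 active = highest replicate inhibition of at least 50% and at least 75% of replicates reaching 50%; inconclusive = only one of the two criteria met; inactive = both criteria failed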;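 also: plate controls were DMSO neutral control for no effect and GW8510 at 10 µM for full effect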
* hit, by the source's call; ? = inconclusive; · = not tested or not shown; ! = a repeat was not active. Shown are actives, neighbours in structure and some others; about 2.8% of the full set was active somewhere.

SMILES | PglD inh | FGF22 binding | PvdQ inh | dFosB act | SIRT5 inh | CDK5 inh
FC(F)(F)c1cnc(C(c2ccccc2)c2ncn[nH]2)c(Cl)c1 (stereo not drawn) | -10 | 43* | 0 | -1 | -12 | -2
Cc1cc(C)c(C#N)c(SCC(=O)Nc2ccccc2C)n1 | · | 0 | -11 | 2 | -2 | 1
CCCNC(=O)Nc1ccc2c(c1)OC[C@@H](C)N(Cc1ccc(-c3ccccn3)cc1)C[C@H](C)[C@@H](OC)CN(C)C2=O | -2 | 0 | · | · | · | ·
CNC[C@@H]1OCCCC[C@H](C)Oc2ccc(NC(=O)c3ccccc3)cc2C(=O)N([C@H](C)CO)C[C@@H]1C | 1 | 0 | · | · | 0 | ·
COc1cccc(OC)c1OCCN1CCCC1 | 0 | 0 | -7 | -3 | 21* | -2
CCOc1ccc(S(=O)(=O)NCCN2CCOCC2)c2ccccc12 | -7 | · | 4 | -3 | · | 2
CN(C)C(=O)c1ccc(-c2ccc3c(c2)[C@@H]2[C@@H](CCN2C(=O)c2ccc4c(c2)OCO4)[C@@H](CO)N3)cc1 | 0 | · | · | · | · | ·
C[C@@H]1CN([C@@H](C)CO)C(=O)c2cc(NS(=O)(=O)c3ccccc3)ccc2O[C@@H](C)CCCCO[C@@H]1CN(C)Cc1ccc(C(F)(F)F)cc1 | -3 | · | · | · | 20* | ·
CCCCOc1ccc(C(=O)Nc2ccc(CN3CCOCC3)cc2)cc1 | -9 | 0 | -4 | -7 | 29* | 1
Cc1ccsc1/C=N\NC(=O)CC(=O)NCc1ccccc1 | · | 43* | -9 | -3 | 1 | -1
CC1(C)Cc2ccccc2C(=NCC(=O)O)N1 | · | 43* | -8 | -3 | 0 | -2
COCCCNCC(O)COc1cccc2[nH]c(C)cc12 (stereo not drawn) | · | 1.4* | 0 | -7 | -1 | -3
CN(C)CC#Cc1ccc([C@@H]2[C@@H](CO)N3CCCCN(S(=O)(=O)c4ccccc4F)C[C@@H]23)cc1 | 3 | 0 | · | · | 0 | ·
COc1ccc(S(=O)(=O)N(C)C[C@@H]2OCCCC[C@@H](C)Oc3ccc(NS(=O)(=O)c4ccc(F)cc4)cc3C(=O)N([C@H](C)CO)C[C@@H]2C)cc1 | -2 | 0 | · | · | 13 | ·
COc1ccc(C(=O)O)nc1C | -5 | 0 | -12 | -5 | 17* | 0
C[C@@H]1CN([C@@H](C)CO)C(=O)Cc2cc(NC(=O)Cc3ccccc3)ccc2O[C@@H]1CN(C)C(=O)Nc1ccccc1 | 5 | 0 | · | · | 6 | ·
O=C(Nc1cc(F)ccc1F)N1C[C@H]2[C@@H](c3ccccc31)[C@H](CO)N2Cc1ccncc1 | -1 | -1 | · | · | 0 | ·
COCCn1c(Cc2cccn2C)nnc1SCC(=O)NCc1ccc2c(c1)OCO2 | · | 44* | -14 | -1 | 2 | 1
CCc1nnc(NS(=O)(=O)c2ccc(NC(=O)/C=C/c3ccccc3Cl)cc2)s1 | · | 1.8* | 0 | -26 | 11 | 0
CN(C)CC(=O)N1CC2(C1)[C@@H](c1ccccc1)[C@@H](CO)N2C(=O)C1CCCC1 | · | · | · | · | 0 | ·
C[C@@H]1CN([C@H](C)CO)C(=O)CCCn2cc(nn2)CO[C@H]1CN(C)S(=O)(=O)c1ccc(F)cc1 | 0 | 1 | · | · | 23*! | ·
CN(C)CCCN(C(=O)c1ccc(C(=O)c2ccccc2)cc1)c1nc2cc3c(cc2s1)OCCO3 | 7 | 0 | 0 | ? | 2 | -3
C[C@@H](NC(=O)[C@@H]1[C@@H](CO)[C@@H]2Cn3c(cccc3=O)[C@H]1N2Cc1ccccc1)c1ccccc1 | -2 | 0 | · | · | 7 | ·
CCOc1ccc(S(=O)(=O)Nc2cccc(C)c2)c2cccnc12 | · | 43* | 0 | -8 | 18* | 0
COc1cc([N+](=O)[O-])c(C)cc1NC(=O)c1ccc(OC)c(OC)c1 | 6 | 43* | · | · | · | ·
SMILES | PglD inh | FGF22 binding | PvdQ inh | dFosB act | SIRT5 inh | CDK5 inh
C[C@@H]1CCCCO[C@H](CN(C)C(=O)Nc2ccc(F)cc2)[C@@H](C)CN([C@@H](C)CO)C(=O)c2cc(NC(=O)CCCN(C)C)ccc2O1 | · | 0 | · | · | -3 | ·
O=C(COC(=O)c1cc(Br)ccc1Cl)NC(=O)NCc1ccccc1 | · | 44* | -19 | -6 | -2 | -2
COc1ccc2c(Cl)c(C(=O)NN3CCN(C)CC3)sc2c1 | 2 | 44* | -4 | 1 | -4 | 0
Cc1nn(-c2ccccc2)c(C)c1/C=N/Nc1nc2ccccc2[nH]1 | 1 | 0 | 1 | 27* | 3 | 2
C[C@@H]1CN([C@@H](C)CO)C(=O)Cc2cc(NC(=O)Nc3ccc(F)cc3)ccc2O[C@@H]1CN(C)S(=O)(=O)c1ccc(F)cc1 | -8 | 0 | · | · | -3 | ·
Nc1ccc(OCc2ccccc2)cc1[N+](=O)[O-] | 1 | 0 | 37* | 6 | 2 | 2
C[C@@H]1CN([C@H](C)CO)C(=O)c2cc(NS(=O)(=O)c3ccc(F)cc3)ccc2O[C@@H](C)CCCCO[C@@H]1CN(C)Cc1ccc(C(=O)O)cc1 | -3 | 0 | · | · | 0 | ·
O=C(Cc1ccncc1)NCC[C@@H]1CC[C@H](NC(=O)C2CCOCC2)[C@@H](CO)O1 | 0 | 0 | · | · | -1 | ·
COc1ccc2c3c([nH]c2c1)[C@H](CO)N(C(=O)Nc1ccc(F)cc1)CC31CCN(S(=O)(=O)c2cccc(C)c2)CC1 | · | 0 | · | · | -1 | ·
CC1CN(N=Cc2ccc([N+](=O)[O-])o2)C(=N)O1 (stereo not drawn) | 5 | 0 | -18 | -1 | -5 | 0
COc1cccc(-c2cc(C(=O)Nc3nc4ccccc4s3)c3ccccc3n2)c1 | 0 | · | 7 | 4 | · | -1
S=C(Nc1ccc(Oc2ccccc2)cc1)N1CCN(c2ccccn2)CC1 | · | 43* | -16 | -1 | 0 | 0
Cc1sc(NC(=O)Cn2cnnn2)nc1-c1ccc(Cl)cc1 | · | 43* | -7 | -1 | -3 | 1
C/C(=N\NC(=O)C1COc2ccccc2O1)c1ccc(C)o1 (stereo not drawn) | · | · | 8 | -4 | · | 3
Cc1ccc(C)c(NC(=O)CC2Sc3ccccc3NC2=O)c1 (stereo not drawn) | · | 0 | 4 | 1 | · | 0
COc1ccc(/C=C/C(=O)NC(=S)NCC2CCCO2)cc1 (stereo not drawn) | · | 44* | -12 | -1 | 2 | 0
CCNc1sc(S(C)(=O)=O)nc1S(=O)(=O)c1ccc(Cl)cc1 | · | 43* | -15 | -1 | 0 | 0
CN1C(=O)c2cc(NC(=O)C3CCOCC3)ccc2OC[C@H]2O[C@@H](CC(=O)O)CC[C@H]21 | -3 | · | · | · | · | ·
CC(C)NC(=O)NCC[C@H]1CC[C@@H](NS(=O)(=O)c2ccc(-c3ccccc3)cc2)[C@H](CO)O1 | 2 | 0 | · | · | 31* | ·
COC(=O)c1c(NC(=O)c2ccco2)sc(C)c1C | 1 | · | -10 | -1 | · | -1
C=CCOc1ccc(C[C@H](N)C(=O)NC[C@H]2O[C@@H](n3ccc(N)nc3=O)[C@H](O)[C@@H]2O)cc1 | -4 | 43* | · | · | · | ·

Assay outcomes from PubChem.
